In the supplement of paper PMC7156485:

Each compound was assayed on HCC1569 (assay: H1.0 immunofluorescence intensity relative to DMSO (% of DMSO); higher = stronger H1.0 induction, active = 140 or more). Conditions: concentration: 10 µM; 24 h.
Outline: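 Cells were seeded at 800 per well in 384-well plates with RPMI containing 10% FBS; both HCC1569 and TDF lines were used. Compounds were added at 10 µM for 24 h at 37 °C, in triplicate, before fixation in 3.7% formaldehyde and staining with a rabbit anti-H1.0 antibody, an AlexaFluor 647 secondary and DAPI. H1.0 nuclear intensity or cell number is reported as percent of the plate control using the median of replicates, and HCC1569 values were smoothed for positional effects.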
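Note: TDF is a line of transformed human dermal fibroblasts of mesenchymal origin.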

H1.0 immunofluorescence intensity, inactive:
COc1ccc(Cl)cc1NC(=O)Nc1cc(C)nc2ccccc12 [IGF-1R Inhibitor II] 106
Cc1cc2c(s1)=Nc1ccccc1NC=2N1CCN(C)CC1 [Olanzapine] 95.6
CCOC(=O)c1cnc2c(cnn2CC)c1NN=C(C)C.Cl [Etazolate hydrochloride] 99.5
CCN(CC)CCOCCOC(=O)C1(c2ccccc2)CCCC1.O=C(O)CC(O)(CC(=O)O)C(=O)O [Carbetapentane citrate] 97.4
CC(=O)NCCOC(=O)[C@H](Oc1cccc(C(F)(F)F)c1)c1ccc(Cl)cc1 104
OCC1OC(n2cnc3c(NC4CCCCC4)ncnc32)C(O)C1O (stereo not drawn) [N6-Cyclohexyladenosine] 92.8
C[Se]CCC(N)C(=O)O (stereo not drawn) [Selenomethionine] 105
CN(C)CCC(c1ccc(Cl)cc1)c1ccccn1 (stereo not drawn) [Chlorpheniramine] 105
COc1cc(O)c2c(=O)c(O)c(-c3ccc(O)c(O)c3)oc2c1 [Rhamnetine] 130
CS(=O)(=O)c1ccc(C(O)C(COC(=O)CN)NC(=O)C(Cl)Cl)cc1 (stereo not drawn) [Thiamphenicol glycinate] 106
FC(F)(F)c1ccc(CNc2ccc(Cc3c[nH]c4ncccc34)cn2)cc1 139
C1CNCCN1.COc1cc(C(O)CO)ccc1O.COc1cc(C(O)CO)ccc1O (stereo not drawn) [MHPG piperazine] 93.6
CCCCCC=CCC=CCC=CCC=CCCCCCC(=O)O [7(Z), 10(Z), 13(Z), 16(Z)-Ocosatetraenoic Acid] 106
COc1cc(-c2ccc(=O)[nH]n2)ccc1OC(F)F [Zardaverine] 110
CC(C)Cc1ccc(C(C)C(=O)NO)cc1 (stereo not drawn) [Ibuproxam] 95.2
NCCCS(=O)(=O)[O-].[Na+] [3-Amino-1-propanesulfonic acid sodium] 91.9
CC(=O)Nc1nnc(S(N)(=O)=O)s1 [Acetazolamide] 83.3
CCCCCCCCCCCCCCCCOCC(CO)OC(C)=O (stereo not drawn) [1-Hexadecyl-2-O-acetyl-glycerol] 86.3
Cl.NCCNC(=O)c1ccc(Cl)cc1 [Ro 16-6491 hydrochloride] 107
NC1CONC1=O [L-Cycloserine] 84.8
NCCCC(O)(P(=O)([O-])O)P(=O)(O)O [Alendronate] 117
CCCCCCCCCCCCCCC(F)C(=O)O (stereo not drawn) [2-Fluoropalmitic acid] 104

H1.0 immunofluorescence intensity, active:
CC[C@@]1(O)C(=O)OCc2c1cc1n(c2=O)Cc2cc3c(CN(C)C)c(O)ccc3nc2-1 142
